Values joined by “and” are separate entries in the source; they are usually repeats but may differ in a detail not shown here. Equal values may be shown once. This is part of a sample that, as a whole, favours compounds with a hit. Of some 83,000 tested, about 20% had one in any assay.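 Single-concentration screen, 48 h exposure, 96-well plates. Endpoint: percent growth. Below 10 = active.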 Active and inactive are the calls of the source.
Columns and labels:
Assay in all cases: NCI-60 one-dose screen, 48 h (100 = growth as untreated, 0 = no growth, -100 = all killed)
RPMI-8226 leukemia = test system: RPMI-8226 leukemia
OVCAR-8 ovarian = test system: OVCAR-8 ovarian
OVCAR-5 ovarian = test system: OVCAR-5 ovarian
OVCAR-4 ovarian = test system: OVCAR-4 ovarian
SK-OV-3 ovarian = test system: SK-OV-3 ovarian
OVCAR-3 ovarian = test system: OVCAR-3 ovarian
HS 578T breast = test system: HS 578T breast
NCI/ADR-RES ovarian = test system: NCI/ADR-RES ovarian
T-47D breast = test system: T-47D breast
IGROV1 ovarian = details: 10 µM

Measured: growth

C=C1N(C)c2ccc(Cl)cc2C1(C)C
active: RPMI-8226 leukemia; 10 µM -13.2%
inactive: OVCAR-8 ovarian; 10 µM 67.9% | OVCAR-5 ovarian; 10 µM 82.9% | OVCAR-4 ovarian; 10 µM 60.7% | SK-OV-3 ovarian; 10 µM 82% | OVCAR-3 ovarian; 10 µM 42.9% | HS 578T breast; 10 µM 49.8% | NCI/ADR-RES ovarian; 10 µM 95.8% | T-47D breast; 10 µM 33.7%

CC(=O)O[C@H]1C(=O)[C@@]2(C)[C@H]([C@H](OC(=O)c3ccccc3)[C@]3(O)C[C@H](OC(=O)[C@H](O)[C@@H](NC(=O)c4ccccc4)c4ccccc4)C(C)=C1C3(C)C)[C@]1(OC(C)=O)CO[C@@H]1C[C@@H]2O
-13% (active) and 57.6% (inactive): OVCAR-4 ovarian; 10 µM
active: RPMI-8226 leukemia; 0.01 µM -10.5% | RPMI-8226 leukemia; 5 µM 1.39% | RPMI-8226 leukemia; 10 µM -42.3% and 8.81% | OVCAR-8 ovarian; 2.5 µM 4.98% | OVCAR-5 ovarian; 2.5 µM 9.17% | OVCAR-3 ovarian; 0.01 µM -6.94% | OVCAR-3 ovarian; 2.5 µM -5.62% | OVCAR-3 ovarian; 5 µM -2.89% | OVCAR-3 ovarian; 10 µM 0.613% and 0.903% | HS 578T breast; 0.01 µM -47.1% | HS 578T breast; 2.5 µM -18.5% | HS 578T breast; 5 µM -14.2% | HS 578T breast; 10 µM -14.9% and 2.62% | NCI/ADR-RES ovarian; 10 µM -0.311% and 9.92%
inactive: RPMI-8226 leukemia; 2.5 µM 11.4% | OVCAR-8 ovarian; 5 µM 11.6% | OVCAR-8 ovarian; 10 µM 18.4% | OVCAR-5 ovarian; 0.01 µM 20.6% | OVCAR-5 ovarian; 5 µM 10.8% | OVCAR-5 ovarian; 10 µM 41.8% and 13.7% | OVCAR-4 ovarian; 0.01 µM 64.7% | OVCAR-4 ovarian; 2.5 µM 56.9% | OVCAR-4 ovarian; 5 µM 61.3% | SK-OV-3 ovarian; 0.01 µM 52% | SK-OV-3 ovarian; 2.5 µM 10.2% | SK-OV-3 ovarian; 5 µM 16.2% | SK-OV-3 ovarian; 10 µM 42.9% and 12.8% | NCI/ADR-RES ovarian; 0.01 µM 92.8% | NCI/ADR-RES ovarian; 2.5 µM 50.7% | NCI/ADR-RES ovarian; 5 µM 25.9% | T-47D breast; 0.01 µM 35.5% | T-47D breast; 2.5 µM 27.9% | T-47D breast; 5 µM 32.5% | T-47D breast; 10 µM 48.7% and 32.3%

COc1ccc(C(C#N)=C2C=CC(=NO)C=C2)cc1
inactive: RPMI-8226 leukemia; 10 µM 22% | OVCAR-8 ovarian; 10 µM 80.3% | OVCAR-5 ovarian; 10 µM 137% | OVCAR-4 ovarian; 10 µM 91.7% | SK-OV-3 ovarian; 10 µM 114% | OVCAR-3 ovarian; 10 µM 87.3% | HS 578T breast; 10 µM 99.6% | NCI/ADR-RES ovarian; 10 µM 94.8%
active: T-47D breast; 10 µM 1.56%

O=C1c2cccc3cc([N+](=O)[O-])cc(c23)C(=O)N1CCN1CCCC1
active: RPMI-8226 leukemia; 10 µM -19.1% | OVCAR-8 ovarian; 10 µM 9.55% | OVCAR-5 ovarian; 10 µM -1.73% | OVCAR-4 ovarian; 10 µM 3.14% | SK-OV-3 ovarian; 10 µM -0.119% | OVCAR-3 ovarian; 10 µM -16.8% | HS 578T breast; 10 µM -25.4% | NCI/ADR-RES ovarian; 10 µM -2.54% | T-47D breast; 10 µM -6.31%

O=Nc1ccc(Nc2ccccc2)cc1
inactive: RPMI-8226 leukemia; 10 µM 27.1% | OVCAR-8 ovarian; 10 µM 66.4% | OVCAR-5 ovarian; 10 µM 103% | OVCAR-4 ovarian; 10 µM 57.3% | SK-OV-3 ovarian; 10 µM 108% | OVCAR-3 ovarian; 10 µM 49.4% | HS 578T breast; 10 µM 111% | NCI/ADR-RES ovarian; 10 µM 87.9% | T-47D breast; 10 µM 63.2%

N#CC(=C1C=CC(=NO)C=C1)c1ccccc1
active: RPMI-8226 leukemia; 10 µM -13% | OVCAR-8 ovarian; 10 µM 2.63% | OVCAR-5 ovarian; 10 µM -10.1% | OVCAR-3 ovarian; 10 µM -26.8% | HS 578T breast; 10 µM -18.3% | NCI/ADR-RES ovarian; 10 µM -37.2% | T-47D breast; 10 µM -8.58%
inactive: OVCAR-4 ovarian; 10 µM 14.4% | SK-OV-3 ovarian; 10 µM 37.8%

Cc1cc(N=C2C=CC(=[N+](C)C)C=C2)c(N)cc1N
inactive: RPMI-8226 leukemia; 10 µM 65.7% | OVCAR-8 ovarian; 10 µM 92.8% | OVCAR-5 ovarian; 10 µM 95.6% | OVCAR-4 ovarian; 10 µM 82.3% | SK-OV-3 ovarian; 10 µM 105% | OVCAR-3 ovarian; 10 µM 16.5% | HS 578T breast; 10 µM 94.5% | NCI/ADR-RES ovarian; 10 µM 80.4% | T-47D breast; 10 µM 87.1%

CCOC(=O)[C@]1(Br)CC[C@@]1(Br)C(=O)OCC
inactive: RPMI-8226 leukemia; 10 µM 96.8% | OVCAR-8 ovarian; 10 µM 95.6% | OVCAR-5 ovarian; 10 µM 104% | OVCAR-4 ovarian; 10 µM 101% | SK-OV-3 ovarian; 10 µM 112% | IGROV1 ovarian 52.1% | OVCAR-3 ovarian; 10 µM 133% | HS 578T breast; 10 µM 102% | NCI/ADR-RES ovarian; 10 µM 107% | T-47D breast; 10 µM 70.7%

From PubChem BioAssay (NCI)
